Source: PubChem
A selection: hits, their analogues and other compounds. The true share with any hit is near 2.4%.
Pol beta inh = qHTS Assay for Inhibitors of DNA Polymerase Beta | P06746 | AID 485314, 2010 | Pol beta primer extension/strand displacement, fluorescence kinetic | Potency, µM (series often up to 114 µM), for the others: top-dose activity change, negative = inhibition, usual class: inhibitors | 1.3% of 340,000 active; note: potency is the fitted concentration of half-maximal effect; % is set by controls: 0 for no effect and ±100 for the full control effect
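Values derive from four-parameter Hill fits of normalized kinetic data: reads at 0 and 10 min following addition of 50 nM substrate to 10 nM Pol beta preincubated 15 min with compound.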
FEN1 inh = qHTS Assay for the Inhibitors of Human Flap endonuclease 1 (FEN1); Recombinant FEN1 flap cleavage, fluorescence, 15 min; Potency, µM (top dose mostly 114 µM), without a hit: at the highest dose activity change, negative = inhibition, usual class: inhibitors; 0.35% of 390,000 active; AID 588795, 2011; note: potency is the fitted concentration of half-maximal effect; % is set by controls: 0 for no effect and ±100 for the full control effect; nearly all actives have a fitted effect of over 65% in size
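Nuclease activity of 10 nM FEN1 was measured after 15 min of room-temperature exposure to titrated compounds, by adding 50 nM flap substrate and reading plates at 0 and 15 min.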
Pol kappa inh-1 = qHTS for Inhibitors of Polymerase Kappa. purified Pol kappa, fluorescent DNA synthesis assay, 10 min. Potency, µM (top dose mostly 107 µM), for the others: at the highest dose activity, negative = inhibition, hits mostly inhibitors. AID 588579, 2011. 0.53% of 400,000 active; note: potency is the fitted concentration of half-maximal effect; % is set by controls: 0 for no effect and ±100 for the full control effect
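Readout: fluorescence, taken kinetically at 0 and 10 min. Conditions: 10 nM Pol kappa, 15 min RT compound preincubation, 50 nM substrate final. Controls: enzyme-free buffer wells.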
Pol eta inh-1 = qHTS for Inhibitors of Polymerase Eta. DNA polymerase eta (Homo sapiens), Q9Y253. recombinant Pol eta, fluorescent DNA replication assay. Potency, µM (titrated, usually from 114 µM), for the others: top-dose activity change, negative = inhibition, most hits filed as inhibitors. 1.2% of 390,000 active; note: potency is the fitted concentration of half-maximal effect; % is set by controls: 0 for no effect and ±100 for the full control effect
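Pol eta at 10 nM preincubated with compounds 15 min at room temperature; reaction started with fluorescent substrate (50 nM final) and read kinetically at 0 and 10 min.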
WRN inhibitor = qHTS for Inhibitors of WRN Helicase. Bifunctional 3'-5' exonuclease/ATP-dependent helicase WRN (Homo sapiens), Q14191. WRN helicase unwinding, fluorescent forked duplex, kinetic. Potency, µM (titrated, usually from 114 µM), for the others: at the highest dose activity change, negative = inhibition, actives largely listed as inhibitors. 0.46% of 360,000 active; note: potency is the fitted concentration of half-maximal effect; % is set by controls: 0 for no effect and ±100 for the full control effect; nearly all actives have a fitted effect of over 55% in size
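Kinetic red-fluorescence monitoring (525/598 nm) tracks WRN helicase activity after 100 nM fluorophore-quencher forked duplex and 2 mM ATP are added to 20 nM enzyme pretreated 15 min at room temperature with compound.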
Pol iota inh = qHTS for Inhibitors of Polymerase Iota; Pol iota fluorescent replication assay, 10 min; 1% of 390,000 active; AID 588590, 2011; DNA polymerase iota (Homo sapiens), Q9UNA4; Potency, µM (series often up to 115 µM), for inactives: at the top dose activity, negative = inhibition, actives largely listed as inhibitors; note: potency is the fitted concentration of half-maximal effect
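Pol iota at 10 nM preincubated 15 min with compounds at room temperature; reaction started with fluorescent substrate, 50 nM final. Fluorescence read kinetically at 0 and 10 min; buffer-only wells as negative control.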
GALK inh confirm = Confirmation Assay for Inhibitors of Human Galactokinase (GALK); shares compounds with Pol eta inh-1; purified GALK, Kinase-Glo ATP depletion luminescence; Potency, µM (highest dose often 115 µM), for the others: at the highest dose activity, negative = inhibition, actives largely listed as inhibitors; 70% of 150 active; AID 2015, 2009
GALK redox cs = Confirmatory Assay for Inhibitors of Human Galactokinase (GALK): Phenol-HRP redox assay counterscreen | shares compounds with Pol eta inh-1 | Phenol red-HRP H2O2 redox cycling, absorbance 600 nm | Potency, µM (series often up to 115 µM), inactives show top-dose activity change, negative = H2O2 signal, hits mostly inhibitors | 40% of 150 active | AID 2035, 2009
HEK293 tox = Secondary Assay for Inhibitors of Human Galactokinase (GALK): HEK-293 Cell Viability Assay; 10% of 170 active; Potency, µM (series often up to 46.1 µM), without a hit: at the top dose activity change, negative = cytotoxicity, usual class: inhibitors; shares compounds with Pol eta inh-1; HEK-293 viability, ATP luminescence (CellTiter-Glo), 24/48 h; note: potency is the fitted concentration of half-maximal effect; % is set by controls: 0 for no effect and ±100 for the full control effect
Pol kappa inh-2 = qHTS for Inhibitors of Polymerase Kappa: Confirmatory Assay for Cherry-picked Compounds. purified Pol-kappa, fluorescent strand-displacement substrate. shares compounds with Pol eta inh-1. Potency, µM, most hits filed as inhibitors. 76% of 920 active; note: potency is the fitted concentration of half-maximal effect
Pol eta inh-2 = qHTS for Inhibitors of Polymerase Eta: Confirmatory Assay for Cherry-picked Compounds | AID 720502, 2013 | Pol eta primer extension, TAMRA/BHQ fluorescence, 10 min | Potency, µM, hits mostly inhibitors | shares compounds with Pol eta inh-1 | 64% of 2,600 active; note: potency is the fitted concentration of half-maximal effect
* = called active by the depositor; [ ] = dose if it differs, or a comment. Calls come from the whole dose curve; as a rule, active = well fitted curve in the direction sought with a large enough effect; inconclusive = small, poorly fitted or top-dose-only effect, or another doubt; inactive = no such curve, though single readings can be large; an effect the other way counts as inactive or inconclusive.

Screening CN(C)c1ccc(NC(=O)CSCc2nc3c(nnn3Cc3ccc(F)cc3)c(=O)[nH]2)cc1 returned Pol beta inh 28µM*, FEN1 inh -1%, Pol kappa inh-1 inconclusive, Pol eta inh-1 50µM*, WRN inhibitor -32%[57.1 µM], Pol iota inh 28µM* and Pol eta inh-2 inconclusive.
O=[N+]([O-])c1ccccc1S(=O)(=O)NCc1ccccn1 was read as FEN1 inh 9%, Pol kappa inh-1 -3% and Pol iota inh 0%.
`CC(=O)NC(c1ccccc1)c1nc(-c2cc3ccccc3o2)cs1` (stereo not drawn) gave WRN inhibitor -1%.
CCOc1cc(C2NC(=O)NC(C)=C2C(C)=O)cc(Cl)c1OCC(=O)O (stereo not drawn) was read as Pol beta inh inconclusive, FEN1 inh -4%, Pol kappa inh-1 -28%, Pol eta inh-1 22µM*, WRN inhibitor -9%[57.1 µM], Pol iota inh inconclusive and Pol eta inh-2 inconclusive.
Screening CC(C)C1Nc2ccc(C(=O)O)cc2C2C=CCC21 (stereo not drawn) returned Pol beta inh 13µM*, FEN1 inh inconclusive, Pol kappa inh-1 inconclusive, Pol eta inh-1 20µM*, WRN inhibitor 50µM*, Pol iota inh inconclusive and Pol eta inh-2 27*.
For COc1ccccc1C(=O)Nc1nc2nc(C)c(Cc3ccccc3)c(=O)n2[nH]1 the results were Pol beta inh -11%, FEN1 inh 9%, Pol kappa inh-1 -23%, Pol eta inh-1 inconclusive, Pol iota inh 18% and Pol eta inh-2 76*.
Screening CCOC(=O)c1cc(=O)n2[nH]c(-c3ccc(C)cc3)cc2n1 returned Pol beta inh -10%, FEN1 inh -5%, Pol kappa inh-1 -18%, Pol eta inh-1 -12%, WRN inhibitor 6% and Pol iota inh -2%.
Screening CCN(CCC(=O)O)c1ccccc1 returned Pol beta inh 6%, FEN1 inh -9%, Pol kappa inh-1 10%, Pol eta inh-1 1%, WRN inhibitor 7% and Pol iota inh -4%.
Screening Cc1ccc2ncc(C(=O)NC(C)c3ccccc3)c(=O)n2c1 (stereo not drawn) returned Pol beta inh 31%, FEN1 inh 2%, Pol kappa inh-1 2%, Pol eta inh-1 -7% and Pol iota inh -1%.
Screening Oc1c(Cl)cc(Cl)cc1C=Nc1ccc(N2CCOCC2)cc1 returned Pol beta inh 31%, FEN1 inh -1%, Pol kappa inh-1 -7%, Pol eta inh-1 -19%, WRN inhibitor inconclusive and Pol iota inh 174%.
Screening CCC1CC=CC2C1C(=O)N(Cc1ccccc1)C2c1ccc(OC)c(Cl)c1 (stereo not drawn) returned FEN1 inh 1%, Pol kappa inh-1 -12% and Pol iota inh -1%.
Screening Cc1ccc2c(c1)N(C(=O)CCC(=O)NCc1cccs1)CCO2 returned Pol beta inh 42%, FEN1 inh -10%, Pol kappa inh-1 -7%, Pol eta inh-1 -12% and Pol iota inh 2%.
`O=C(O)/C=C/c1ccc2ccccc2c1` gave FEN1 inh inconclusive, Pol kappa inh-1 inconclusive and Pol iota inh -22%.
CC(C)([CH2][Sn]([CH2]C(C)(C)c1ccccc1)([CH2]C(C)(C)c1ccccc1)[O][Sn]([CH2]C(C)(C)c1ccccc1)([CH2]C(C)(C)c1ccccc1)[CH2]C(C)(C)c1ccccc1)c1ccccc1 was read as Pol kappa inh-1 20%[60.1 µM].
`CC(C)CC(NC(=O)/C(=C/c1ccco1)NC(=O)c1ccc(Br)o1)C(=O)O` (stereo not drawn) gave Pol beta inh 0%, FEN1 inh -23%, Pol kappa inh-1 71µM*, Pol eta inh-1 22µM*, WRN inhibitor -7%[11.6 µM], Pol iota inh inconclusive and Pol kappa inh-2 inconclusive.
For CN(c1ccccc1C(=O)O)S(=O)(=O)c1ccc2c3c(cccc13)C(=O)N2 the results were Pol beta inh 13µM*, FEN1 inh inconclusive, Pol kappa inh-1 79µM*, Pol eta inh-1 13µM*, WRN inhibitor inconclusive, Pol iota inh inconclusive and Pol eta inh-2 inconclusive.
COc1cc(CN(CC2CCCO2)C(=O)c2ccc(F)cc2)cc(OC)c1OC (stereo not drawn) was read as Pol beta inh 6%, FEN1 inh -7%, Pol kappa inh-1 -25%, Pol eta inh-1 -14% and Pol iota inh -1%.
